Compound activity deposited in PubChem by National Center for Advancing Translational Sciences (NCATS).
MCF10A rerep: inducers of DNA re-replication in MCF 10A breast cells; 350,000 tested, 2.9% active; MCF 10A DNA re-replication, Hoechst nuclear intensity, 48 h; AID 624296; Potency, µM (doses to about 46.1 µM), for inactives: at the highest dose activity, positive = re-replication, usual class: activators; also: % of control where 0% means no effect; nearly all actives have a fitted effect of over 50% in size
ELG1 genotox: genotoxicity induction in ELG1-luciferase HEK293T cells; HEK293T ELG1-luciferase reporter, luminescence, 16 h; Potency, µM (doses to about 46 µM), without a hit: at the highest dose activity change, positive = activation, hits mostly activators; 330,000 tested, 1.3% active; also: % of control where 0% means no effect; nearly all actives have a fitted effect of over 60% in size
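Genotoxicity was scored as increased ELG1-luciferase reporter signal, measured by ONE-Glo luminescence (30 min, room temperature). Compound or vehicle exposure of the HEK293T reporter cells lasted 16 hr at 37°C.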
ELG1 DNA repair: ELG1-dependent DNA repair inhibition. HEK293T ELG1-luciferase reporter, luminescence, 16 h; DNA damage induced by 5-fluorouridine. Potency, µM (titrated, usually from 46.1 µM), without a hit: top-dose activity change, negative = inhibition, hits mostly inhibitors. 330,000 tested, 2.3% active. AID 504467; also: % is scaled to controls: 0 for no effect and ±100 for the full control effect; nearly all actives have a fitted effect of over 55% in size
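Step one: seed 2,000 cells per well. Step two: pin-transfer compound or DMSO alongside 5-fluorouridine. Step three: incubate 16 hr, 37 °C, 5% CO2. Step four: add ONE-Glo, wait 30 min, read luminescence.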
A-T KAP1 phos: potential ataxia-telangiectasia treatments restoring KAP-1 phosphorylation; F2112 A-T fibroblasts, KAP-1 phosphorylation AlphaLISA; neocarzinostatin DNA damage 30 min before lysis; Potency, µM (top dose mostly 57.5 µM), for inactives: at the top dose activation, hits mostly activators; 320,000 tested, 0.19% active; AID 485349; also: % of control where 0% means no effect; nearly all actives have a fitted effect of over 45% in size
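ATM-like activity read as KAP-1 phosphorylation via AlphaLISA donor/acceptor antibody pairs after lysis and 6 hr at 25C. Cells were ATM-null patient fibroblasts (F2112, hTERT), dosed 60 min, then exposed to the DSB inducer NCS for 30 min.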
SW480 rereplic: inducers of DNA re-replication in SW480 colon cancer cells | SW480 DNA re-replication, Hoechst DNA content imaging, 48 h | Potency, µM (highest dose often 46.1 µM), for the others: at the top dose re-replication activation, actives largely listed as activators | 340,000 tested, 1.8% active; also: % of control where 0% means no effect; nearly all actives have a fitted effect of over 55% in size
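Image-based DNA-content assay: after two days of treatment, nuclei were labelled with the DNA dye Hoechst and imaged, and hits were compounds raising the count of nuclei showing high fluorescence intensity.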
p53 reactivation: mutant p53 re-activation in reporter cells; AID 504706; H1299 p53-A138V BP100-luciferase reporter, luminescence, 24 h; Potency, µM (titrated, usually from 92.2 µM), inactives show at the highest dose activity change, positive = activation, hits mostly activators; 320,000 tested, 0.063% active; also: % of control where 0% means no effect; nearly all actives have a fitted effect of over 45% in size
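p53-null H1299 cells stably carrying temperature-sensitive p53-A138V and a BP100-luciferase reporter were pinned with compounds (4-point, 1:5 series) and held 24 hrs at 37 deg C. Luminescence was read 10 min after detection reagent.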
Starred values were filed as active, the others as inactive; ? = inconclusive; nt = no result shown; ! = not confirmed by another sample; [ ] = another dose, or the depositor's remark. Only some compounds are listed: those with a hit (about 7.1% of all), similar ones and a draw of the others. Calls follow the shape of the dose curve; as a rule, active = well fitted curve in the direction sought with a large enough effect; inconclusive = small, poorly fitted or top-dose-only effect, or another doubt; inactive = no such curve, though single readings can be large; an effect the other way counts as inactive or inconclusive. Potency is read from the fitted curve at half-maximal effect.

SMILES | MCF10A rerep | ELG1 genotox | ELG1 DNA repair | A-T KAP1 phos | SW480 rereplic | p53 reactivation
Nc1nc(N)nc(NC2CC2)n1 | 3.2% | nt | nt | nt | 1.0% | nt
CN(C)C(=O)Oc1ccc(OCc2n(C)c3ccccc3[n+]2C)cc1 | 4.5% | -1.3% | -2.9% | 2.2% | 16.4µM* | 6.3%
COc1ccc(CN(C)S(=O)(=O)c2nnc(NC(=O)c3ccccc3Br)s2)cc1 | ? | 0.2% | 19.1% | -1.2% | ? | -1.2%
COc1ccc(-n2c(/C=C/c3ccc4c(c3)OCO4)nc3ccccc3c2=O)cc1 | ? | -10.9% | 23.1µM* | 4.4% | 0.5% | -7.9%
CC(=O)OC(CC(=O)O)C[N+](C)(C)C (stereo unspecified) | ? | -5.6% | 18.4µM* | -5.2% | 0.3% | 1.1%
CCOc1c(Cl)cc(CNCCc2c[nH]c3ccccc23)cc1OC | 18.4µM* | -4.4% | 21.1% | -5.4% | ? | 0.3%
C=CC[C@H](CC(=O)N(CCO)Cc1ccccc1)C(=O)NC[C@H](OC(=O)[C@@H](CC=C)CC(=O)OC(C)(C)C)c1ccccc1 | ? | -8.4% | 20.6µM* | -3.1% | ? | 1.1%
COc1cc(O)cc2c1C(=O)OC(C)CCCC(=O)CCC/C=C\2 (stereo unspecified) | 0.2% | -18.7% | -1.1% | -1.4% | -7.8% | -8.1%
CC(=O)O[C@H]1C[C@@H]2CC[C@@H]3[C@H](CC[C@@]4(C)[C@H]3C[C@H]([N+]3(C)CCCCC3)[C@@H]4OC(C)=O)[C@@]2(C)C[C@@H]1[N+]1(C)CCCCC1 | -32.3% | nt | nt | nt | -22.6% | nt
NC(N)=S | -7.0% | -3.4% | 14.8% | -51.1% | 1.8% | 1.7%
O=C(NN=Cc1ccc(N(CCCl)CCCl)cc1Cl)c1cccnc1 | 18.1% | nt | nt | nt | ? | nt
CCN(CC)c1ccc(/C=C2\C(=O)NC(=S)N(C)C2=O)o1 | ? | 20.6µM* | ? | -11.5% | -1.1% | 16.8%
CCOC(=O)C1CCN(/C=C2/C(=O)NC(=O)N(c3ccc(OCC)cc3)C2=O)CC1 | 5.8µM* | 0.4% | -13.0% | -3.1% | 1.3% | -28.1%
Cc1nn(Cc2ccccc2Cl)c(Cl)c1C(=O)O | -4.1% | 1.3% | -3.6% | -1.1% | 2.5% | 1.9%
COCCN1C(=O)NC(=O)/C(=C\c2ccc(F)cc2)C1=O | 5.17µM* | 0.5% | 2.9% | -1.4% | -5.5% | 2.8%
Cn1c(=O)oc2cc(S(=O)(=O)N3CCCc4ccccc43)ccc21 | 2.59µM* | -2.0% | ? | 1.2% | ? | 7.9%
CC[N+](C)(CC)CCOC(=O)C(O)(c1ccccc1)c1ccccc1 | 4.2% | nt | nt | nt | 0.1% | nt
NCC(O)c1cccc(O)c1 (stereo unspecified) | -3.1% | nt | nt | nt | -4.0% | nt
Cc1nc2ccccc2c(=O)n1-c1cccc(O)c1 | 27.3% | -0.1% | 7.2% | -4.0% | -6.0% | 4.4%
Cn1c(=O)oc2cc(S(=O)(=O)N3CCc4ccccc43)ccc21 | ? | 2.2% | 0.0% | 1µM* | -2.9% | -4.0%
Cc1c(C(=O)NCCC2=CCCCC2)oc2ccc(S(=O)(=O)N3CCC4(CC3)OCCO4)cc12 | ? | -40.5% | ? | -1.1% | 23.9% | -10.2%
CC(=O)c1c(C)n(Cc2ccccc2)c2ccc(O)cc12 | ? | -10.1% | 23.1µM* | 8.1% | ? | 1.3%
CCOC(=O)c1c(C)n(Cc2ccccc2)c2ccc(OCC(O)Cn3nc(C)cc3C)cc12 (stereo unspecified) | ? | -4.8% | 20.6µM* | -4.2% | 1.7%[9.22 µM] | -9.7%
C=CC[C@@H](CC(=O)N(CCO)Cc1ccccc1)C(=O)NC[C@@H](OC(=O)[C@@H](CC=C)CC(=O)OC(C)(C)C)c1ccccc1 | -0.4% | -6.8% | 20.6µM* | 9.4% | 4.1% | -1.8%
Cc1cccc(C(=O)NC2CC3CCCC(C2)N3Cc2ccccc2)c1 (stereo unspecified) | -14.4% | -3.3% | -3.1% | -2.3% | ? | nt
SMILES | MCF10A rerep | ELG1 genotox | ELG1 DNA repair | A-T KAP1 phos | SW480 rereplic | p53 reactivation
CCC(=NCCc1c[nH]c2ccccc12)c1c(O)n(-c2ccc(C)cc2)c(=O)[nH]c1=O | ? | -4.4% | ? | 2.5% | ? | 1.6%
CCOP(=O)(OCC)C(NC(=O)c1ccccc1)=C(Cl)Cl | -56.9% | 5.3% | 10.0% | -2.9% | ? | -4.5%
O=C(N/N=C/c1c(O)n(Cc2ccco2)c(=O)[nH]c1=O)c1ccccc1 | -6.2% | 3.2% | ? | -1.1% | -20.6% | 6.5%
O=C1CN=C(c2cccs2)c2c(sc3c2CCCC3)N1 | 13µM* | -6.7% | -16.5% | 3.7% | 20.6µM* | -0.3%
CC(C)(C)c1nc(N2CCN(C(=O)c3ccco3)CC2)c2nnn(Cc3ccccc3Cl)c2n1 | 18.4µM* | -5.1% | -10.7% | 1.2% | 9.6% | 9.9%
CC(C)CCn1c(N2CCN(c3cccc(Cl)c3)CC2)nc2c1c(=O)[nH]c(=O)n2C | -1.9% | -3.3% | 14.6µM* | -1.1% | -3.5% | -10.0%
C[C@H]1CCC/C=C/[C@@H]2C[C@H](O)C[C@H]2[C@H](O)/C=C/C(=O)O1 | 0.651µM*! | -32.9% | ? | -8.0% | ? | 6.3%
Cn1c(CCCC(=O)O)nc2cc(N(CCCl)CCCl)ccc21 | ? | nt | nt | nt | 14.1% | nt
CCC(=NCCc1c[nH]c2ccccc12)c1c(O)n(C)c(=O)n(C)c1=O | ? | -10.2% | 16.4µM* | 6.8% | 2.8% | -1.6%
COc1ccc2c(c1)C(c1ccc(N(CCCl)CCCl)cc1)=NCC2 | 13µM* | nt | nt | nt | ? | nt
CCOc1cc(CNCCc2c[nH]c3ccccc23)cc(Cl)c1OCC | 31.0% | -4.6% | 15.9% | 2.4% | ? | -11.6%
C/C=C(\C)C(=O)N[C@@H](c1ccccc1)[C@@H](O)C(=O)O[C@H]1C[C@@]2(O)[C@@H](OC(=O)c3ccccc3)C3[C@](C)(C(=O)[C@H](O)C(=C1C)C2(C)C)[C@@H](O)C[C@H]1OC[C@@]31OC(C)=O (stereo partly specified) | ? | 15.6% | ? | -5.5% | 8.2µM* | nt
Cc1ccc(-n2c(/C=C/c3ccc4c(c3)OCO4)nc3ccccc3c2=O)cc1 | 16.1% | -5.0% | 18.4µM* | 6.4% | 6.6% | -0.6%
CC[C@H]1CC2CN3CCc4c([nH]c5cc(OC)ccc45)[C@](C(=O)OC)(C2)[C@H]13 | ? | nt | nt | nt | 0.731µM* | nt
